The source of these data is PubChem BioAssay (NCATS).

The structures appear in SMILES notation. Several values for one entry are separate records, joined by “and”; a condition that tells them apart may be missing. Identical values can stand only once. Values without a mark were called inactive. Calls come from the whole dose curve; as a rule, active = well fitted activation curve with a large enough effect; inconclusive = small, poorly fitted or top-dose-only effect; inactive = no such curve, though single readings can be large or run the other way.

Chain of Cytochrome P450 3A4 (Homo sapiens) (P08684 whole entry, looked up): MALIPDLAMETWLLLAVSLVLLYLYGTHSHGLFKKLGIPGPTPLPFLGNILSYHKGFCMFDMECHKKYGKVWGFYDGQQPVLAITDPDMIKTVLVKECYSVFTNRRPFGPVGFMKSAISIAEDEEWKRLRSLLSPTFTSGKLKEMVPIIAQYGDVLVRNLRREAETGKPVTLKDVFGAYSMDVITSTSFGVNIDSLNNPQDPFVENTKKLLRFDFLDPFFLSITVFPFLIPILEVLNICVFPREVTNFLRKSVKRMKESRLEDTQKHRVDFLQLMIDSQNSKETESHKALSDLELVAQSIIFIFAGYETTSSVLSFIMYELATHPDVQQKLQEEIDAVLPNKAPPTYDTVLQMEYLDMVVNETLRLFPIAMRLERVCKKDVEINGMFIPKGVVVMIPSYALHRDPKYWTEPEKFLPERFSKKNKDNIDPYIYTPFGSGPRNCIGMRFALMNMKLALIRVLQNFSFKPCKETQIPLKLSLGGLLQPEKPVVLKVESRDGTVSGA

The target of this experiment is Cytochrome P450 3A4 (Homo sapiens) (UniProt P08684). Put plainly: qHTS Assay for Activators of Cytochrome P450 3A4 (AID 885). Note: nearly all actives have a fitted effect of over 65% in size. The note with it: recombinant CYP3A4, Luciferin-PPXE luminescence, 60 min; series mostly up to 57.1 µM; activity change, positive = activation: at the top concentration. The method, boiled down:
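Steps: enzyme/substrate mix dispensed; compound added, 10 min RT; NADPH regeneration solution added, 60 min RT; luciferin detection buffer stops reaction; 20 min later luminescence measured.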
On the technique in general: qHTS replaces the single test concentration by a dilution series.
On to `CCC1=C2CC[C@H]3C(=O)N(CC(=O)OC)C(=O)[C@H]3[C@H]2[C@@]2(C)C(=NCC(=O)OC)OC(=O)N2C1=O`, for which the “activity change, positive = activation” value is -54.5%.
For `COC(=O)C/C=C\[C@@H](C)[C@@H](/C=N\OC[C@@H](O)[C@H]1O[C@H]2OC(C)(C)O[C@H]2[C@@H]1O)OC`, the activity change, positive = activation was -43.3% [at 11.4 µM].
As for `CCC[C@@H]1C[C@@]1(CCC)C(NC(=O)OCc1ccccc1)c1ccc(-c2ccccc2)cc1` (some centres undefined), the figure is -59.3%; as for `CC(=O)OC[C@@H]1O[C@H](C/C=N\O[C@@H](C)CN2CCCc3nc(C)c(C)cc32)C=C[C@@H]1OC(C)=O`, -35.5% [at 11.4 µM]; as for `CC(=O)OCC1OC(C#Cc2ccc(Br)cc2)C=CC1OC(C)=O` (centres undefined), -46% [at 11.4 µM].
With `CO[C@@H]1/C=C\CC(=O)N[C@@H](C)C(=O)OC[C@@H](OC)[C@H](C)CCCC(=O)OC[C@H]1C`, the activity change, positive = activation was -57.1% [at 11.4 µM].
As for `CC(C)=NO[C@@H](C)CN1CCCCc2nc(C)c(C)cc21`, the figure is -46.4% [at 11.4 µM].
As for `COC(=O)[C@@H]1C[C@H]2CC[C@H](O)C[C@H]2N1Cc1ccc(C)s1`, the figure is -34.9%; as for `O=C(NCCC[N+]1=CC=N[C@H]1c1ccccc1)N1CCCc2nc(-c3ccc(Br)cc3)ccc21`, -35.8% [at 11.4 µM]; as for `CC1CCC2C(=O)N3C(CCC(C)C3c3ccccc3Br)C(=O)N2C1c1ccc(C#CCN(C)C)cc1` (centres undefined), -38.2% [at 11.4 µM].
For `C[C@@H](c1ccccc1)N1C(=O)[C@H]2[C@H]3[C@H](O)[C@H](O)C/C(=N/OCc4ccccc4)[C@@H]3CC[C@@H]2C1=O`, the activity change, positive = activation is -50% [at 11.4 µM].
As to `CC(=O)OC[C@@H]1O[C@H](CCO/N=C(\C)CCN2CCCc3nc(C)c(C)cc32)C=C[C@@H]1OC(C)=O`, the activity change, positive = activation was -42.6% [at 11.4 µM].
In the case of `COc1ccc(COC(=O)N/N=C2/C[C@@H](O)[C@@H](O)[C@@H]3[C@@H]4C(=O)N(C(C)(C)C)C(=O)[C@H]4CC[C@H]23)cc1`, the activity change, positive = activation was -30.7% [at 11.4 µM].
For `CCOC(=O)N/N=C1/C[C@@H](O)[C@@H](O)[C@@H]2[C@@H]3C(=O)N(Cc4ccc5c(c4)OCO5)C(=O)[C@H]3CC[C@H]12` the value was -58.6% [at 11.4 µM]; for `CC(=O)OC[C@H]1O[C@@H](O/N=C(\C)CCN2CCCCc3nc(C)c(C)cc32)[C@H](OC(C)=O)[C@@H](OC(C)=O)[C@H]1OC(C)=O`, -53.9% [at 11.4 µM]; for `Cc1ccc2oc(=O)c3c4cc(O)c(O)c(C)c4oc3c2c1`, -37.5%.
Take `COc1ccc(OC2C(O)COC2/C=C/c2ccccc2)cc1` (centres undefined): the activity change, positive = activation was -47.5% [at 11.4 µM] and -40.4% [at 11.4 µM].
For `CC(C)(C)N1C(=O)[C@H]2[C@H]3[C@H](O)[C@H](O)C/C(=N/OC[C@@H](O)COCc4ccco4)[C@H]3CC[C@@H]2C1=O`, the activity change, positive = activation was -30.9% [at 11.4 µM].
For `CC1CCC2C(=O)N3C(CCC(C)[C@H]3c3ccccc3Br)C(=O)N2C1c1ccccc1Br` (some centres undefined) the value was -55.3% [at 11.4 µM].
As for `CC(=O)OC[C@@H]1O[C@@H](O/N=C2/C[C@@H](O)[C@@H](O)[C@@H]3[C@@H]4C(=O)N(Cc5ccc6c(c5)OCO6)C(=O)[C@H]4CC[C@@H]23)[C@H](OC(C)=O)[C@H](OC(C)=O)[C@@H]1OC(C)=O`, the figure is -36.6% [at 11.4 µM]; as for `CO[C@@H]1COC(=O)[C@@H](C)NC(=O)C/C=C\[C@@H](C)[C@H](NS(=O)(=O)c2ccc(C)cc2)COC(=O)[C@H](C)NC(=O)C/C=C\[C@H]1C`, -53.2% [at 11.4 µM]; as for `COC(=O)NC(/C(C(=O)OC)=C(\C)NCc1ccccc1)c1cccs1` (centres undefined), -35.9% [at 11.4 µM].
As for `C[C@@H]1/C=C\CC(=O)OC[C@H]2O[C@@H](C=C[C@@H]2O)[C@H](C)/C=C\CC(=O)OC1`, the figure is -35.6% [at 11.4 µM]; as for `CO[C@@H]1/C=C\CC(=O)N[C@@H](C)C(=O)OC[C@H](NS(=O)(=O)c2ccc(C)cc2)[C@H](C)/C=C\CC(=O)OC[C@H]1C`, -37.9% [at 11.4 µM]; as for `COc1ccc(COC(=O)N/N=C2/C[C@@H](O)[C@@H](O)[C@@H]3[C@H]4C(=O)N(c5ccc(F)cc5F)C(=O)[C@@H]4CC[C@H]23)cc1`, -51.6% [at 11.4 µM].
As for `N#Cc1ccc(C23CC4(C2)[C@H](CN(Cc2ccc(C(F)(F)F)cc2)[C@@H]4c2ccccc2)C3c2ccccc2)cc1` (some centres undefined), the “activity change, positive = activation” value was -57.8%.
For `CCc1cc2c(nc1CC)CCN(CC/C(C)=N/OCC[C@@H]1C=C[C@H](OC(C)=O)[C@H](COC(C)=O)O1)C2` the value was -32.1% [at 11.4 µM]; for `N#CCC(=O)NC(=O)NCC1CC1`, -36.4%; for `COC(=O)[C@@H]1C[C@@H]2CC[C@@H](O)C[C@@H]2N1Cc1ccc(C(F)(F)F)cc1`, -53%.
In the case of `COc1ccc(OC2C=CC(C#Cc3ccc(C(C)(C)C)cc3)OC2CO)cc1` (centres undefined), the activity change, positive = activation is -56.3% [at 11.4 µM].
As to `C=CCC1C=CC(Oc2ccc(F)cc2C)C(CO)O1` (centres undefined), the activity change, positive = activation was -81.3% [at 11.4 µM].
On to `Clc1ccc(C2[C@H]3CN(CC4CCCCC4)[C@H](c4ccccc4)C34CC2(c2ccccc2)C4)cn1` (some centres undefined), for which the “activity change, positive = activation” value was -37.5%.
Take `C[C@H](O/N=C1/[C@H]2O[C@@H]2[C@@H](O)[C@H]2[C@H]1CCn1c(=O)n(-c3ccccc3)c(=O)n12)c1cn([C@H](CO)Cc2ccccc2)nn1`: the activity change, positive = activation was -48.5% [at 11.4 µM] and -48.2% [at 11.4 µM].
For `CO/N=C(\C)CCN1CCCCc2nc(C)c(C)cc21` the value was -38.2% [at 11.4 µM]; for `C(#CC1C=CC2OC(c3ccccc3)OCC2O1)c1ccccc1` (centres undefined), -40.5% [at 11.4 µM]; for `CCC1=C(OC(=O)N(CC)CC)N2C(=O)OC(=NCCOC)[C@]2(C)[C@H]2C1=CC[C@H]1C(=O)N(C)C(=O)[C@H]12`, -59.6%.
As for `CCC1=C2CC[C@H]3C(=O)N(c4ccccc4)C(=O)[C@H]3[C@H]2[C@@]2(C)C(=O)N(CC(=O)OC)C(=O)N2C1=O`, the figure is -54.5%.
As for `CC1CCC2C(=O)OC(CO)CN2C1c1ccc(Br)cc1` (centres undefined), the figure is -46.2% [at 11.4 µM]; as for `CC(=O)OC[C@H]1O[C@@H](O/N=C(\C)CCN2CCCc3nc(C)c(C)cc32)[C@H](OC(C)=O)[C@@H](OC(C)=O)[C@H]1OC(C)=O`, -36.5% [at 11.4 µM].
